The values below come from PubChem BioAssay.

Active and inactive are the calls of the source.

Assay [1] deals with Plasmodium falciparum Sir2 (PF13_0152, Sir2A). In words: pfSir2 binders on small-molecule microarrays, primary screen, biochemical, small-molecule microarray, 635 nm fluorescence (AID 1098).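 Further: score merges spot fluorescence intensity with its signal-to-noise ratio.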 As to conditions: small-molecule microarray binding, fluorescence 635 nm; higher = more signal.
Assay [2] can be described thus: small-molecule microarray binders of probe aDKK1, primary screen, biochemical, biotinylated probe, 635/667 nm fluorescence (AID 1099).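 Further: score merges 667nm spot fluorescence with signal to noise across triplicate slides; reference of the scale not given here.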 As to conditions: higher = more signal.
The nature of assay [3]: small-molecule microarray binders of probe aCHRDL2, primary screen, biochemical, biotinylated probe, 635/667 nm fluorescence (AID 1100). As to conditions: higher = more signal.
Assay [4] can be described thus: splicing luciferase reporter signal modulators, primary screen, spliceosome inhibition project, cell-based, HEK293, splice +/- reporter (AID 1101).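 Further: HEK293 cells carrying a splicing-competent luciferase reporter gene; test concentration not given here.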 The conditions noted are these: luminescence, 24 h, higher = more signal, called active from +8 up or from −8 down. For orientation: In a reporter assay the amount or activity of a reporter protein is the signal.
The target of assay [5] is Fibroblast growth factor 10 (Homo sapiens) (UniProt O15520). In words: FGF10 binders on small-molecule microarrays, primary screen, biochemical, small-molecule microarray, 635 nm fluorescence (AID 1102). As to conditions: FGF10 binding, fluorescence 635 nm, higher = more signal.
Fibroblast growth factor 10 (Homo sapiens), sequence (O15520 whole entry, looked up): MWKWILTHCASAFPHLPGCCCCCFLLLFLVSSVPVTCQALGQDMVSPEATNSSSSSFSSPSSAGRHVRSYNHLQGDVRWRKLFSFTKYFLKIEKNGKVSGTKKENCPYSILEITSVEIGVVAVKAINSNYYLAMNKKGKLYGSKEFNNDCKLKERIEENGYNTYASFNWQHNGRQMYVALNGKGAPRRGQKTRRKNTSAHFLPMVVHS
Assay [6] deals with glycogen synthase kinase-3 (GSK3A per assay name; protocol says GSK3B). In words: GSK3 binders on small-molecule microarrays, primary screen, biochemical, small-molecule microarray, 635 nm fluorescence, GSK3A (AID 1103). Further: the record names both GSK3A and GSK3B. The conditions noted are these: small-molecule microarray binding, fluorescence 635 nm; higher = more signal.
Assay [7] deals with Epidermal growth factor receptor (Homo sapiens) (UniProt P00533). In words: EGFR binders on small-molecule microarrays, primary screen, biochemical, small-molecule microarray, 635 nm fluorescence (AID 1104).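 Further: score merges 667 nm emission intensity with spot signal to noise over triplicate slides.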 The conditions noted are these: EGFR binding, higher = more signal.
Epidermal growth factor receptor (Homo sapiens), sequence (P00533 whole entry, looked up): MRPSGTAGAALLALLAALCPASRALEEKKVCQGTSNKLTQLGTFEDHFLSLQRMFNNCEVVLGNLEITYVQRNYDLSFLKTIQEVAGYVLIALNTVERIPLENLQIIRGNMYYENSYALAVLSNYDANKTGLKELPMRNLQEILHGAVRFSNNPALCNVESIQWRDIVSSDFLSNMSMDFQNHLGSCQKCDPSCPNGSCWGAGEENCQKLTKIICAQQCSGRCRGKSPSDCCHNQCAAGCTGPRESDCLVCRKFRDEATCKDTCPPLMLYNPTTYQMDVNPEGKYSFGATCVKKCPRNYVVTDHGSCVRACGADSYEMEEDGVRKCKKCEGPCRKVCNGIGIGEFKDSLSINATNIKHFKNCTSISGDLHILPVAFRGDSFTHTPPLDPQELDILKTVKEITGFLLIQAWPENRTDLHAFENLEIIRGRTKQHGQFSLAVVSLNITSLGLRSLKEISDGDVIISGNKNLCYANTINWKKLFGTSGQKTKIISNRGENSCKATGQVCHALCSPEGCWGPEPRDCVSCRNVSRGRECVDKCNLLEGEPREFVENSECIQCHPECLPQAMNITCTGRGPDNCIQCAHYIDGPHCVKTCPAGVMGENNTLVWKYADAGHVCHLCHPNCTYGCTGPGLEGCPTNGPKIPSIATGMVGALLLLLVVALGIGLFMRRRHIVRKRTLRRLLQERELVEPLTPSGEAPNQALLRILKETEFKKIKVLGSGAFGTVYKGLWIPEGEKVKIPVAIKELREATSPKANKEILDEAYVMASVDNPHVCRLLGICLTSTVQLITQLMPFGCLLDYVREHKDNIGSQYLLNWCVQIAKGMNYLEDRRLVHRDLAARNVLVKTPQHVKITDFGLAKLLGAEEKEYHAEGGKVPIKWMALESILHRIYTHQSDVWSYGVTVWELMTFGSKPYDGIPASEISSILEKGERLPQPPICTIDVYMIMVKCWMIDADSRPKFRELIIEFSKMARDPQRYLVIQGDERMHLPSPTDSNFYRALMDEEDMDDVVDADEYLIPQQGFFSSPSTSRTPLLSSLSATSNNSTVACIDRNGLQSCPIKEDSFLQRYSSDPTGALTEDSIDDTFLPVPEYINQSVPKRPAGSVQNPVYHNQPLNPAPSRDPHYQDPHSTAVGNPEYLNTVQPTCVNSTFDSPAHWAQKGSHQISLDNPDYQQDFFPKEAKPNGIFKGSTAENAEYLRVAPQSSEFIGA
For assay [8], the target named is Follistatin-related protein 3 (Homo sapiens) (UniProt O95633). In words: FSTL3 binders on small-molecule microarrays, primary screen, biochemical, small-molecule microarray, 635 nm fluorescence (AID 1105).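 Further: score merges emission near 667 nm and signal to noise per printed spot across three slides.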 As to conditions: FSTL3 binding, higher = more signal.
Follistatin-related protein 3 (Homo sapiens), sequence (O95633 whole entry, looked up): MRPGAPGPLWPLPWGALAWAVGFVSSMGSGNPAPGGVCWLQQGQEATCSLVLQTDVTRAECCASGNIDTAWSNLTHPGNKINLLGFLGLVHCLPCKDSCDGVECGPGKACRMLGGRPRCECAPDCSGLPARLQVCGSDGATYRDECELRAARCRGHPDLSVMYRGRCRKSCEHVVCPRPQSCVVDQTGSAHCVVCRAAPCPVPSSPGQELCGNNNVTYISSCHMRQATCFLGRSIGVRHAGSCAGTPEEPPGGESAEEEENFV
Assay [9] addresses Dickkopf-related protein 1 (Homo sapiens) (UniProt O94907). In words: DKK1 binders on small-molecule microarrays, primary screen, biochemical, small-molecule microarray, 635 nm fluorescence scan (AID 1106).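 Further: score merges emission near 667 nm with signal to noise over three replicate slides.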 As to conditions: DKK1 binding, higher = more signal.
Assay [10] relates to Inhibin beta A chain (activin A). In words: INHBA (activin A) binders on microarrays, primary screen, biochemical, small-molecule microarray, 635 nm fluorescence scan (AID 1107).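 Further: mouse activin A protein probed at 4.33 µg/mL on printed slides; score merges bound-protein fluorescence near 667 nm with spot signal-to-noise.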 The conditions noted are these: small-molecule microarray binding, higher = more signal.

Dickkopf-related protein 1 (Homo sapiens), sequence (O94907 whole entry, looked up): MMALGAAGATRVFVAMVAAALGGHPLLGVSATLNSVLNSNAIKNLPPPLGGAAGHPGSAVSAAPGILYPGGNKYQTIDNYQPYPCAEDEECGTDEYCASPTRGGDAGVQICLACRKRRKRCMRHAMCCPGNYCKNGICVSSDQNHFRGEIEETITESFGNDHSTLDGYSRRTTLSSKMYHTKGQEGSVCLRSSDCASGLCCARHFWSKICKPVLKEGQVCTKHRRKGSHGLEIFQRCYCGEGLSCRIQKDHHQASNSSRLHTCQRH

As for `O=C(O)[C@H](Cc1ccccc1)n1cc(-c2ccccc2)nn1`, the composite z-score in [1] was 0.0064; in assay [2], -0.284; in assay [3], -0.367; in assay [5] it was 0.467; in assay [6], 0.569; in [7], 0.293. Moreover, the composite z-score in [8] was found to be 0.179; in [9], 0.31; in [10] it was 0.267. In addition, in assay [4], the z-score is -0.544 (inactive).
Consider `C=C(C)[C@@H]1CC=C(C(O)C2C=CC3C(=O)NC(=O)C3N2Nc2ccc(Cl)cc2Cl)CC1` (stereo not given in full), for which the composite z-score stood at 0.576 in assay [1]; 0.802 in assay [2]; 1.3 in assay [3]; 0.276 in assay [5]; 0.289 in assay [6]; 0.433 in assay [7]. The composite z-score worked out at 1.06 in assay [8], 0.414 in assay [9] and 1.66 in [10]. Further, the z-score in [4] is 0.172 (inactive).
For the molecule `COCCOC(=O)N1C(=O)[C@@]2(c3cc(C#Cc4ccc(OC)cc4)ccc31)[C@H](c1ccc(O)cc1)N1[C@H](c3ccccc3)[C@H](c3ccccc3)OC(=O)[C@H]1[C@@H]2C(=O)Nc1nc2ccccc2s1`, the composite z-score was 0.666 in assay [1]; -0.037 in [2]; 0.0407 in [3]; 1.22 in assay [5]; 1.09 in assay [6]; 0.404 in assay [7]. The composite z-score in assay [8] was found to be 0.899; in assay [9], 0.446; in assay [10], 0.277. For the same molecule, the z-score in [4] was -0.0561 (inactive).
Turning to `COCCOC(=O)N1C(=O)[C@@]2(c3cc(C#CCCO)ccc31)[C@H](c1ccc(OCCO)cc1)N1[C@H](c3ccccc3)[C@H](c3ccccc3)OC(=O)[C@H]1[C@@H]2C(N)=O`, the composite z-score in [1] was 0.923; in assay [2], 0.0909; in [3], -0.0603; in [5], 0.874; in [6], 1.3; in assay [7], 0.587. The composite z-score in [8] stood at 0.829; in [9], 0.441; in assay [10], 0.257. For the same molecule, the z-score in assay [4] was -1.59 (inactive).
On to `COC(=O)c1c2oc(c1C(=O)OC)C(=O)NC1(CCCCC1)c1cn(nn1)C[C@H](Cc1ccccc1)NC(=O)N[C@H](CO)CC2`, for which the composite z-score in assay [1] was -0.856; in assay [2] it was 0.0173; in assay [3], -0.709; in assay [5], 1.15; in [6] it was 0.386; in [7], 0.0053. Besides, the composite z-score was 0.34 in [8], 0.25 in assay [9] and -0.007 in [10]. In addition, the z-score in assay [4] was -0.365 (inactive).
Regarding `COc1cc2c(cc1O)C(c1cccs1)N(Cc1ccc([N+](=O)[O-])o1)CC2` (stereo not given), the composite z-score in [1] is 1.15; in [2], 0.728; in assay [3] it was 0.27; in assay [5], 0.876; in assay [6], 0.0693; in assay [7], -0.033. In addition, the composite z-score is -0.0839 in assay [8], -0.466 in assay [9] and -0.131 in assay [10]. Also, in [4], the z-score is -0.505 (inactive).
Regarding `O=C1C2C=CC(C(O)c3ccc(-c4ccccc4)s3)N(Nc3ccccc3)C2C(=O)N1c1ccccc1` (stereo not given), the composite z-score was 1.5 in assay [1]; 0.753 in assay [2]; 0.953 in [3]; 0.722 in assay [5]; 0.808 in assay [6]; -0.0664 in assay [7]. In addition, the composite z-score in [8] is 1.03; in assay [9], -0.632; in assay [10] it was 0.845. Besides, the z-score in assay [4] is 1.1 (inactive).
Regarding `COc1ccc([Si](C)(C)[C@H]2[C@H](CC(=O)N3CCC[C@H]3CO)O[C@@]3(C(=O)N(Cc4cccc(N5CCOC5=O)c4)c4ccccc43)[C@@H]2C)cc1`, the composite z-score is 0.927 in assay [1]; -0.195 in [2]; -0.425 in assay [3]; 0.578 in assay [5]; 0.712 in assay [6]; 0.909 in assay [7]. Further, the composite z-score in assay [8] worked out at 1.3; in [9], 0.437; in assay [10], 1.11. Moreover, the z-score in assay [4] is -0.298 (inactive).
Take `COc1ccc([Si](C)(C)[C@H]2[C@H](CCn3cc([C@H](O)c4ccccc4)nn3)O[C@@]3(C(=O)N(C)c4ccccc43)[C@@H]2C)cc1`: the composite z-score was 1.17 in [1]; -0.0149 in [2]; 0.376 in [3]; -0.133 in assay [5]; -0.621 in assay [6]; -0.55 in [7]. Further, the values for the composite z-score in assay [8], in [9] and in assay [10] were -0.165, -0.529 and 0.209, respectively. In addition, in assay [4], the z-score is 1.11 (inactive).
Consider `CS(=O)(=O)CCOC(=O)C1=CC(CCCO)=CC(C2CC2)N(Cc2cc3c(cc2Br)OCO3)C=C1C(=O)OCCS(C)(=O)=O` (stereo not given), for which the composite z-score in assay [1] is 0.405; in assay [2] it was 0.049; in assay [3], 0.49; in assay [5] it was 0.615; in assay [6], 0.28; in [7], -0.0183. Moreover, the results for the composite z-score in [8], in [9] and in [10] were 0.258, 0.322 and 1.33, respectively. For the same molecule, the z-score in assay [4] was 1.22 (inactive).
As to `[N-]=[N+]=NCc1ccccc1[C@H]1OC(c2ccc(OCCCO)cc2)=N[C@@]1(Cc1ccccc1)C(=O)N1CCCCC1`, the composite z-score stood at 1.14 in assay [1]; 0.344 in assay [2]; 0.574 in [3]; 1.34 in assay [5]; 1.3 in [6]; 0.0201 in [7]. Moreover, the composite z-score stood at 0.79 in assay [8], 0.428 in assay [9] and 0.522 in assay [10]. Besides, in assay [4], the z-score is -1.05 (inactive).
